# Bioassay records: PubChem BioAssay, National Center for Advancing Translational Sciences (NCATS)
# In the library only some 7.6% were active in any assay of this set; here they are far more common.
# Giardia kill = Small Molecules that selectively kill Giardia lamblia: qHTS; Giardia lamblia trophozoite viability; activity change, % at 7.66 µM, hits read low; 340,000 compounds, 0.15% hits; AID 540267, 2011; in the data active means activity change below about -80%; inconclusive means between about -30% and that limit;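 further: parasites exposed to compound for two days anaerobically before the ATP read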
#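 Viability, read as ATP luminescence: trophozoites at 100 cells/well, compound added, 48 hrs anaerobic at 37 deg C, then 15-30 min room-temperature development before reading.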
# BRCA1 expr act = qHTS Assay to Identify Small Molecule Activators of BRCA1 Expression. Potency, µM (top dose mostly 46.1 µM), actives largely listed as activators. MCF7-BRCA1-FFLuc reporter, luminescence, 48 h; response scale: scaled: vehicle 0%, 10 µM genistein 100%. 380,000 compounds, 1.1% hits. AID 624202, 2012; further: nearly all actives have a fitted effect of over 80% in size
#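 48 h compound treatment of MCF7-BRCA1-FFLuc cells (phenol-red free MEM, 37 °C), then 15 min with luciferase substrate and luminescence imaging.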
# RORg inh = qHTS for inhibitors of ROR gamma transcriptional activity; AID 2551, 2010; Drosophila S2 Gal4-RORgamma UAS-luciferase reporter, 20 h; 310,000 compounds, 5.4% hits; Potency, µM (top dose mostly 53.6 µM), hits mostly inhibitors; further: nearly all actives have a fitted effect of over 60% in size
#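 Drosophila S2 cells stably expressing Gal4-DBD/mouse RORγ fusion under metallothionein promoter plus UAS-luciferase; compound 1 h, then 700 uM CuSO4 induction for 20 h at ambient temperature; inhibition read as reduced luminescence.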
# ELG1 DNA repair = qHTS screen for small molecules that inhibit ELG1-dependent DNA repair in human embryonic kidney (HEK293T) cells expressing luciferase-tagged ELG1 | HEK293T ELG1-luciferase reporter, luminescence, 16 h; DNA damage induced by 5-fluorouridine | Potency, µM (top dose mostly 46.1 µM), hits mostly inhibitors | 330,000 compounds, 2.3% hits | AID 504467, 2011; further: nearly all actives have a fitted effect of over 55% in size
#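 Luminescence from the luciferase reporter, measured 30 min after ONE-Glo reagent at room temperature, was the read-out. Beforehand, 2,000 cells per well were exposed for 16 hr at 37 °C to 5-fluorouridine together with compound or vehicle.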
# VP16 counter = VP16 counterscreen qHTS for inhibitors of ROR gamma transcriptional activity; AID 2546, 2010; Drosophila S2 Gal4-VP16 UAS-luciferase, luminescence, 20 h; Potency, µM (highest dose often 53.6 µM), most hits filed as inhibitors; 310,000 compounds, 3.5% hits;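 further: Gal4-VP16 expression switched on by copper sulfate through the metallothionein promoter; nearly all actives have a fitted effect of over 50% in size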
# p53 reactivator = qHTS assay for re-activators of p53 using a Luc reporter. Potency, µM (series often up to 92.2 µM), hits mostly activators. 320,000 compounds, 0.063% hits. H1299 p53-A138V BP100-luciferase reporter, luminescence, 24 h; further: nearly all actives have a fitted effect of over 45% in size
#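 p53-null H1299 cells stably carrying temperature-sensitive p53-A138V and a BP100-luciferase reporter were pinned with compounds (4-point, 1:5 series) and held 24 hrs at 37 deg C. Luminescence was read 10 min after detection reagent.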
# ELG1 FLuc counter = qHTS screen for small molecules that inhibit ELG1-dependent DNA repair: Hit Confirmation in Cell-Based Luciferin Assay. shares compounds with ELG1 DNA repair. cell-free firefly luciferase luminescence counter-screen, ViewLux. Potency, µM (highest dose often 46.1 µM), most hits filed as inhibitors. 350 compounds, 3% hits. AID 624247, 2012
# ELG1 Luc conf = HTS assay for small molecules that inhibit ELG1-dependent DNA repair in human embryonic kidney (HEK293T) cells expressing luciferase-tagged ELG1: Hit Confirmation; 670 compounds, 68% hits; HEK293T ELG1-luciferase levels, luminescence; cells co-treated with 5-fluorouridine; shares compounds with ELG1 DNA repair; Potency, µM (series often up to 46.1 µM), usual class: inhibitors; further: nearly all actives have a fitted effect of over 55% in size
# ELG1 MMS Luc = inhibits ELG1-dependent repair under MMS stimulation in HEK293T cells. Potency, µM (titrated, usually from 46.1 µM), hits mostly inhibitors. shares compounds with ELG1 DNA repair. 670 compounds, 53% hits. HEK293T luciferase-tagged ELG1 level, MMS stimulated; further: nearly all actives have a fitted effect of over 60% in size
# ELG1 5-FU = qHTS screen for small molecules that inhibit ELG1-dependent DNA repair: Hit Confirmation with 5FU Viability; shares compounds with ELG1 DNA repair; cell viability with 5-FU, ELG1-dependent repair; Potency, µM (top dose mostly 46.1 µM), actives largely listed as cytotoxic; 670 tested, under 10 active; AID 624250, 2012;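 further: ELG1-luc HEK293T cells cotreated with 5-fluorouridine at 10 µM final; viability measured 16 h after compound addition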
# ELG1 MMS cell = qHTS screen for small molecules that inhibit ELG1-dependent DNA repair: Hit Confirmation with MMS Viability; shares compounds with ELG1 DNA repair; Cell viability with MMS, ELG1-dependent DNA repair; Potency, µM (doses to about 46.1 µM), actives largely listed as cytotoxic; 670 compounds, 33% hits;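 further: ELG1-luc HEK293T cells co-treated with 10 µM MMS; viability read 16 h after compound addition; nearly all actives have a fitted effect of over 60% in size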
# ELG1 unstim viab = qHTS screen for small molecules that inhibit ELG1-dependent DNA repair: Hit Confirmation with Unstimulated Viability Assay; shares compounds with ELG1 DNA repair; cell viability counter-screen, unstimulated, luminescence; Potency, µM (series often up to 45.9 µM), most hits filed as cytotoxic; 900 compounds, 8% hits; AID 624252, 2012;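 further: compound exposure lasted 16 hours before reading; nearly all actives have a fitted effect of over 55% in size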
# FLuc enzyme = qHTS screen for small molecules that inhibit ELG1-dependent DNA repair: Hit Confirmation in Biochemical Luciferin Assay | Potency, µM (top dose mostly 57.5 µM), actives largely listed as inhibitors | shares compounds with ELG1 DNA repair | purified firefly luciferase, luminescence counter-screen | 350 compounds, 10% hits
# Hits are given with their value; – = inactive; ? = inconclusive; · = no result given; [ ] = dose if it differs, or a comment. Unless noted, the call rests on the fitted dose curve; in most records, active means well fitted curve in the direction sought with a large enough effect; inconclusive means small, poorly fitted or top-dose-only effect, or another doubt; inactive means no such curve, though single readings can be large; an effect the other way counts as inactive or inconclusive.
SMILES,Giardia kill,BRCA1 expr act,RORg inh,ELG1 DNA repair,VP16 counter,p53 reactivator,ELG1 Luc conf,ELG1 MMS Luc,ELG1 5-FU,ELG1 MMS cell,ELG1 unstim viab,others
Cc1ccc(-c2nnc(SCC(=O)Nc3ccccc3F)o2)cc1,–,–,–,?,–,–,·,·,·,·,?,ELG1 FLuc counter=8.9µM;FLuc enzyme=18µM
O=C(Nc1ccc(Cl)cc1Cl)NC1CCCC1,–,–,–,?,–,–,·,·,·,·,·,
COc1ccc(-c2cc(C(=O)N(C)Cc3nc4ccccc4c(=O)[nH]3)c3ccccc3n2)cc1OC,–,–,·,2.3µM,·,–,2.5µM,7.1µM,?,8.9µM,?,
CCN(CC)S(=O)(=O)c1ccc(N/N=C/c2cc(OC)c(OC)cc2OC)nc1,–,–,–,–,–,–,·,·,·,·,·,
CCOC(=O)c1nc(Nc2ccc(C(C)=O)cc2)c2ccccc2n1,–,–,–,1.6µM,–,–,2.8µM,?,?,–,–,
CCCCn1c(N)c(-c2nc3ccccc3o2)c2c([N+](=O)[O-])nn(C)c(=O)c21,–,–,–,?,–,–,?,–,?,–,–,
COc1ccc(CNC(=O)C2CCCN(c3nccc(C)n3)C2)cc1 (stereo not drawn),–,–,–,–,–,–,·,·,·,·,·,
Fc1ccc(CN2CCSCC2)cc1Br,–,–,–,–,–,–,·,·,·,·,·,
O=C1COc2ccc(C(=O)COC(=O)/C=C/c3cccc(F)c3)cc2N1,–,–,–,1.8µM,–,–,5µM,–,–,–,–,
O=C1Nc2ccccc2N(O)N1c1cc(-c2ccccc2)[nH]n1,–,–,–,–,–,–,·,·,·,·,·,
CCCNC(=O)c1ccc(N2CCC3(CC2)CC(c2ccccc2)=NO3)c(NC(=O)c2cccc(OC)c2)c1,–,–,–,4.6µM,–,·,5µM,?,?,–,?,
Cc1n[nH]c(C)c1CN(C)C(=O)C1CCC(=O)N(CC2CCCCC2)C1 (stereo not drawn),–,–,–,–,–,–,·,·,·,·,·,
COc1ccc(N(C)C(=O)c2cn(CC(C)C)c(=O)c3cc(OC)c(OC)cc23)c(OC)c1,–,–,–,1.5µM,–,–,1.8µM,–,?,–,?,ELG1 FLuc counter=–;FLuc enzyme=–
O=C(/C=C\c1cn(-c2ccccc2)nc1-c1ccc2c(c1)OCCO2)N1CCOCC1,–,–,–,3.3µM,–,–,1.6µM,?,?,?,–,
CCOc1cccc(NC(=O)c2cnccc2C(F)(F)F)c1,–,–,–,–,–,–,·,·,·,·,·,
COc1cccc(NC(=O)CN(C)C(=O)c2cc(C)on2)c1,–,–,·,–,·,–,·,·,·,·,·,
O=C(Nc1ccc(N2CCOCC2)cc1)c1cccc(S(=O)(=O)N2CCCCCC2)c1,–,–,–,3.3µM,–,–,?,7.9µM,–,7.9µM,?,
Cc1ccc(C)c(NC(=O)CN(C)C(=O)c2cc(-c3cccs3)nn2-c2ccccc2)c1,–,–,–,–,–,–,·,·,·,·,·,
CN(c1ccc(C(=O)Nc2cccnc2)cc1)S(=O)(=O)c1ccccc1,–,–,?,–,–,–,·,·,·,·,·,
COCc1ccc(-c2c(-c3cc(OC)cc(OC)c3)oc(=O)c3cc(OC)c(OC)cc23)cc1,–,–,·,0.58µM,·,–,5µM,–,?,–,?,ELG1 FLuc counter=–;FLuc enzyme=?
COc1ccc([C@H]2Cc3cc(O)cc(O)c3C(=O)O2)cc1O,–,10µM,·,?,·,–,·,·,·,·,–,
Cc1cc(OCC(=O)Nc2ccccc2C(N)=O)c2c(C)cc(=O)oc2c1,–,–,–,3.7µM,–,·,13µM,–,?,?,–,
COc1ccc(NC(=O)C2CCN(C(=O)[C@@H]3Cc4ccccc4CN3)CC2)cc1,–,–,–,?,–,–,·,·,·,·,·,
CCCCn1c(N)c(-c2nc3ccccc3o2)c2c([N+](=O)[O-])nn(CC)c(=O)c21,–,–,–,2.1µM,–,–,1µM,–,?,–,–,
COc1ccccc1NC(=O)NCCc1c[nH]c2ccccc12,–,–,–,–,–,–,·,·,·,·,·,
COc1cccc(/C=C/C(=O)OCC(=O)c2ccccc2)c1OC,–,11µM,·,?,·,?,·,·,·,·,–,
